Assay outcomes deposited in PubChem by National Center for Advancing Translational Sciences (NCATS).
Rows were chosen to be rich in hits. Some 3.3% of all compounds tested hit in one or more screens of this group.
Tau ThT inhib: qHTS for Inhibitors of Tau Fibril Formation, Thioflavin T Binding | recombinant tau K18 P301L, heparin-induced fibrillization, ThT fluorescence | Potency, µM (doses to about 57.4 µM), for the others: at the highest dose activity, negative = inhibition, most hits filed as inhibitors | 2.1% of 270,000 active; also: nearly all actives have a fitted effect of over 55% in size
Target sequence (P10636 561-689 P618L limits assumed): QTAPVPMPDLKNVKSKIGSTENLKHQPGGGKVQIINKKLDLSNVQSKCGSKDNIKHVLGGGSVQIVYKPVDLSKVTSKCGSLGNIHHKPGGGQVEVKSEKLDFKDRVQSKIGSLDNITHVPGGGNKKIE
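Heparin-induced fibrillization of the P301L-mutant K18 repeat-domain fragment of human tau was followed by ThT binding in quantitative high-throughput format.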
KinaseGlo FLuc: Counterscreen for Luciferase (Kinase-Glo TM) Inhibition; Luciferin 4-monooxygenase (Photuris pensylvanica), Q27757; Kinase-Glo luciferase, ATP luminescence, 8 min; Potency, µM (titrated, usually from 38.3 µM), for the others: at the top dose activity change, negative = inhibition, most hits filed as inhibitors; 0.28% of 200,000 active; AID 1379, 2008; also: nearly all actives have a fitted effect of over 60% in size
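Light output from Kinase-Glo luciferase with luciferin and 10 uM ATP in 50 mM imidazole pH 7.2, KCl, MgCl2, Tween 20, BSA; compound pin-delivered, 8-min ambient incubation, then luminescence read.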
Tau fluor counter: Counterscreen qHTS for Inhibitors of Tau Fibril Formation, Fluorescence Polarization. tau K18 P301L Alexa594 fluorescence, heparin fibrillization. Potency, µM (titrated, usually from 57.7 µM), inactives show top-dose activity change, negative = decrease. 0.93% of 280,000 active; also: nearly all actives have a fitted effect of over 55% in size
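Human tau K18 P301L (15 uM unlabeled, 0.24 uM Alexa 594-labeled) in 100 mM sodium acetate pH 7 with 20 uM heparin, 6 hr at 37 C. ThT 30 uM added, 1 hr ambient; Alexa 594 FP and total fluorescence read at 555/632 nm.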
Tau fibril FP: qHTS for Inhibitors of Tau Fibril Formation, Fluorescence Polarization. Microtubule-associated protein tau (Homo sapiens), P10636. K18 P301L tau heparin fibrillization, Alexa594 FP, 6 h. Potency, µM (highest dose often 57.7 µM), inactives show at the top dose activity, negative = inhibition, most hits filed as inhibitors. 0.39% of 280,000 active. AID 1468, 2008; also: nearly all actives have a fitted effect of over 55% in size
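Compound effects on tau fibrillization are measured by Alexa 594 fluorescence polarization (ex 555, em 632 nm). K18 P301L tau is used at 15 uM with 0.24 uM labeled tracer, and 20 uM heparin induces aggregation over 6 hr at 37 C.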
NPSR antag: qHTS Assay for Antagonists of the Neuropeptide S Receptor: cAMP Signal Transduction. Q6W5P4. CHO-NPSR cells, cAMP TR-FRET, antagonist mode. Potency, µM (titrated, usually from 38.3 µM), for the others: at the top dose activity change, negative = inhibition, usual class: inhibitors. 1% of 220,000 active. AID 1461, 2008; also: nearly all actives have a fitted effect of over 50% in size
Target sequence (Q6W5P4 whole entry, looked up): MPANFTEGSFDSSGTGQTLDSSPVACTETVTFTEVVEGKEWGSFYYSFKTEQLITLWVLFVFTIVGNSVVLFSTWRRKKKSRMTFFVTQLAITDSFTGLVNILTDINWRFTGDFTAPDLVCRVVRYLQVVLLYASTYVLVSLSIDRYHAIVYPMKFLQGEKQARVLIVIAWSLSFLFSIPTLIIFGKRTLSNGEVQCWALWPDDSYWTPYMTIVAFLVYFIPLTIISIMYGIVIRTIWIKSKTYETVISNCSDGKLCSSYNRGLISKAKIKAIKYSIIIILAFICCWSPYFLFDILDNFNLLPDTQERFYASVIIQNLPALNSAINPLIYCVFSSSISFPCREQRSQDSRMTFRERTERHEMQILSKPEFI
An asterisk follows results filed as active; ? = inconclusive; / = no result given; [ ] = remark or other dose. Calls follow the shape of the dose curve; as a rule, active = well fitted curve in the direction sought with a large enough effect; inconclusive = small, poorly fitted or top-dose-only effect, or another doubt; inactive = no such curve, though single readings can be large; an effect the other way counts as inactive or inconclusive. % is scaled to controls: 0 for no effect and ±100 for the full control effect; potency is read from the fitted curve at half-maximal effect.

SMILES	Tau ThT inhib	KinaseGlo FLuc	Tau fluor counter	Tau fibril FP	NPSR antag
CC(C)(C)NC(=S)N/N=C\c1ccc(-c2ccc([N+](=O)[O-])cc2)o1	7.08µM*	/	?	11.8%	?
COC/C=C/C1=CC2=CC(=O)C(C)(OC(=O)c3ccco3)C(=O)C2=CO1 (stereo unspecified)	25.1µM*	-5.2%	?	?	7.8%
CCCCCNC(=O)c1ccc2c(=O)[nH]c3c(C(=O)NCC4CCCO4)sc(=S)n3c2c1 (stereo unspecified)	14.1µM*	-3.1%	-28.5%	10.2%	-9.6%[46.1 µM]
CC(=O)N1CCc2c(sc(NC(=O)c3ccc([N+](=O)[O-])o3)c2C#N)C1	?	-20.0%	-19.0%	-9.6%	2.51µM*
O=C(O)c1ccccc1Nc1ccc([N+](=O)[O-])cc1	10µM*	-4.9%	-0.4%	3.9%	-10.6%
CCN(CC)c1ccc2c(c1)oc(=O)c1c(Cl)cc(=O)oc12	21.1%	-1.5%	-27.2%	-7.8%	3.98µM*
COc1ccc(Br)cc1CN1C(=O)c2ccccc2C1C(=O)NC1CCCCCC1 (stereo unspecified)	?	/	-20.7%	-1.2%	/
CNc1ccc(Br)cc(C(=O)/C=C/c2ccc(OC)cc2)c1=O	14.1µM*	-7.2%	?	?	-43.4%
O=C1CC(c2ccco2)CC(O)=C1C=Nc1cc(Cl)ccc1O (stereo unspecified)	?	-5.7%	-27.5%	-3.1%	-8.9%[7.67 µM]
COC1=C(Nc2ccccc2OC)C(=O)c2ccccc2C1=O	?	/	?	?	-26.0%
O=C(NCc1ccc(Cl)cc1)C(=O)Nc1ccc(Br)cc1	1.3%	/	-4.6%	-9.2%	/
Cc1cccc(-c2nc(SCC(=O)Nc3ccc4c(c3)OCO4)c(-c3ccccc3)[nH]2)c1	?	/	6.31µM*[quencher]	?	/
CCN1/C(=C\C=C(C(C)=O)C(C)=O)Sc2ccccc21	?	-1.2%	-6.7%	10.4%	-18.5%
Cc1ccc(C(=O)Nc2ccc(F)cc2)cc1S(=O)(=O)N1CCCCCC1	-2.9%	/	?	?	/
Cc1cc(O)c(NC(=S)NC(=O)c2ccc(-c3ccc(Cl)cc3)o2)cc1C	11.2µM*	7.7%	7.94µM*[quencher]	?	-9.3%[46.1 µM]
CCOC(=O)C1=C([Si](C)(C)C)c2ccccc2N(S(=O)(=O)C(F)(F)F)C1C(=O)OCC (stereo unspecified)	?	-0.9%[39.9 µM]	-13.4%	4.6%	/
CC(=O)Nc1ccc(NC(=O)c2oc3c(c2C)-c2nn(Cc4ccccc4Cl)cc2CC3)cc1	-0.8%	/	-16.1%	-15.3%	/
COc1ccc(C(=O)COC(=O)c2cc(-c3ccccc3)nc3c(C)cccc23)cc1	-1.4%	/	-13.7%	?	/
CCc1cc2c(=O)c(-c3ccc4c(c3)OCCO4)coc2cc1OS(C)(=O)=O	-16.7%	1.0%	-29.5%	-8.3%	-21.0%
Cc1ccc(CNC(=O)c2ccc3c(=O)[nH]c4c(C(=O)NCC5CCCO5)sc(=S)n4c3c2)cc1 (stereo unspecified)	8.91µM*	-0.1%	?	-2.9%	-45.7%
Cc1cccc(OCCNc2cc(N3CCOCC3)ccc2[N+](=O)[O-])c1	7.94µM*	3.5%	?	-3.0%	-4.1%[46.1 µM]
CC(C)Cc1ccc(C(C)C(=O)OCC(=O)c2c[nH]c3ccccc23)cc1 (stereo unspecified)	-14.3%	-2.2%	?	22.4µM*	-17.0%[46.1 µM]
Cc1ccccc1NC(=O)Cn1c(=O)n(CCCCCC(=O)NCc2ccc3c(c2)OCO3)c(=O)c2sccc21	9.6%	/	-8.9%	0.1%	/
CC(C)Cn1[nH]c2c3c(ccc2c1=O)C(=O)c1ccccc1C3=O	14.1µM*	-14.0%	?	4.1%	-25.2%[46.1 µM]
O=C(Nc1ccc2nsnc2c1)N1CCCCCC1	-9.5%	-4.7%	0.2%	10.2%	-11.1%[46.1 µM]
SMILES	Tau ThT inhib	KinaseGlo FLuc	Tau fluor counter	Tau fibril FP	NPSR antag
O=C(O)c1ccc(N=NNc2cccc([N+](=O)[O-])c2)cc1	?	-10.8%	-9.4%	5.9%	-22.5%
CO/N=C/c1ccc(N2CCCC2)c([N+](=O)[O-])c1	?	-2.1%	-9.1%	5.5%	-15.9%
O=C(CSc1n[nH]c(=O)[nH]c1=O)Nc1ccc2c(c1)C(=O)c1ccccc1C2=O	10µM*	/	12.6µM*[quencher]	14.6%	-0.4%
CNC(=O)c1c(NC(=O)/C=C/c2ccccc2)sc2c1CCC2	14.1µM*	/	?	-2.1%	/
CCOC(=O)c1c(C)[nH]c(C2=NNC(=Nc3cccc(Cl)c3)SC2)c1C	12.6µM*	-1.0%	?	?	-29.1%
CCc1nnc(N/N=C/c2ccc(-c3ccc([N+](=O)[O-])cc3)o2)n1N	1.78µM*	-0.7%	?	?	-35.1%
Cc1ccc(-n2sc3ccccc3c2=O)cc1S(=O)(=O)N1CCCCC1	15.8µM*	0.1%	-18.8%	31.6µM*	-26.7%[46.1 µM]
Cc1ccc([N+](=O)[O-])cc1-c1[nH]c(-c2ccc(O)c(O)c2)nc1-c1ccccc1	?	-1.7%	12.6µM*[quencher]	16.1%	-27.3%[46.1 µM]
O=C(CCc1nc2cccnc2n1Cc1cccs1)Nc1cccc(C(F)(F)F)c1	?	/	?	-16.5%	/
O=C(O)c1ccc(NC(=O)c2cc(S(=O)(=O)N3CCCCC3)c(Cl)cc2Cl)cc1	6.9%	/	0.8%	4.1%	/
COC(=O)COc1ccc(C2C(C(=O)OC)=C(C)NC3=C2C(=O)c2ccccc23)cc1OC (stereo unspecified)	14.1µM*	/	14.1µM*[quencher]	6.0%	/
O=C(NCc1ccccc1)c1ccc2c(=O)[nH]c3c(C(=O)NCC4CCCO4)sc(=S)n3c2c1 (stereo unspecified)	14.1µM*	-1.9%	?	11.4%	-51.6%
O=C(CSc1ccc([N+](=O)[O-])cn1)Nc1ccc2c(c1)OCCO2	?	0.4%	-16.7%	-3.1%	-0.6%
CCc1ccc(NCc2cc3cc4c(cc3n(CC(=O)Nc3ccc(OC)cc3)c2=O)OCO4)cc1	-0.9%	/	?	?	/
COc1ccc(NS(=O)(=O)c2cc([N+](=O)[O-])ccc2N/N=C\c2c(C)[nH]c3ccccc23)cc1	2.51µM*	-2.5%	3.16µM*[quencher]	5.5%	-9.1%[46.1 µM]
O=C(Nc1ccc([N+](=O)[O-])cc1)Nc1ccc(OC(F)F)c(Cl)c1	?	0.5%	?	10µM*	10µM*
CN1CCN(C2=Nc3c(Cl)cc(Cl)c4cccc2c34)CC1	17.8µM*	1.3%	-12.8%	4.2%	-44.9%
CCCCNc1nc2c(c(=O)n(Cc3ccc(Cl)cc3)c(=O)n2C)n1C	?	/	?	18.3%	/
CN(C)c1ccc(C2CC(c3ccccc3)=Nc3nc(-c4ccccc4)cn32)cc1 (stereo unspecified)	?	-3.2%	-21.2%	4.1%	-26.8%
Oc1c(Br)cc(Cl)cc1C=Nc1ccc(N2CCOCC2)cc1	15.8µM*	-6.4%	-18.4%	-18.3%	13.0%
CCN(CC)c1ccc2c(C)c(Cl)c(=O)oc2c1	-3.5%	-0.4%	-1.2%[2.34 µM]	-3.4%[2.34 µM]	-13.8%
COC/C=C/C1=CC2=CC(=O)C(C)(OC(=O)c3cccs3)C(=O)C2=CO1 (stereo unspecified)	-13.3%	0.7%	-9.8%	-2.3%	/
CN1CCc2c(sc3c2C(=O)NC(c2ccc(OC(=O)c4ccccc4)cc2)N3)C1 (stereo unspecified)	5.62µM*	/	-14.3%	?	/
Cc1ccccc1CNC(=O)Cn1ncn2nc(-c3cccs3)cc2c1=O	-2.3%	/	-10.0%	-2.7%	/
CCCn1c(=O)c2sccc2n2c(CCCC(=O)Nc3ccccc3F)nnc12	-2.9%	/	-7.2%	-1.0%	/
